Bioassay records as filed in PubChem.
Only some compounds are listed: those with a hit (about 21% of all), similar ones and a draw of the others.
Pf growth 96h: P. falciparum growth inhibition at 96 hour, primary screen for plastid delayed-death inhibitors. Potency, µM (highest dose often 28.7 µM), for the others: top-dose activity change, negative = inhibition, hits mostly inhibitors. P. falciparum luciferase reporter growth, 96 h. 320,000 tested, 6.9% active; further: potency means the concentration at half of the fitted maximal effect; on the % scale 0 is the no-effect control and ±100 the full control effect
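96 h incubation, 37 C, 5% CO2, of luciferase-reporter P. falciparum-infected RBCs (2% hematocrit, 0.05% parasitemia final) with test compounds; endpoint luminescence.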
Shiga toxin inh: blocks Shiga toxin action in Vero cells. Vero cells, Shiga toxin protein synthesis inhibition reporter. inhibition, % at 38.7 µM. 290,000 tested, 9.2% active; in the data active means inhibition mostly above about 28%, no sharp cut-off; inactive means mostly below about 43%; further: 0% is about no effect
Pf growth 48h: inhibits P. falciparum growth in the first generation, 48 h; AID 504832; P. falciparum luciferase growth in erythrocytes, 48 h; 310,000 tested, 5.9% active; Potency, µM (doses to about 28.7 µM), inactives show top-dose activity change, negative = inhibition, hits mostly inhibitors; further: potency means the concentration at half of the fitted maximal effect; on the % scale 0 is the no-effect control and ±100 the full control effect
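Read-out is firefly luciferase luminescence from an integrated reporter in P. falciparum, so falling signal marks reduced parasite growth. Infected erythrocytes were at 2% hematocrit and 0.1% parasitemia (final) in Albumax-supplemented RPMI 1640.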
CHX counter: counter-screen hit for Shiga toxin inhibitors, cycloheximide; 300,000 tested, 12% active; cell reporter, cycloheximide protein synthesis inhibition counterscreen; AID 2314; max response, %; in the data active means max response mostly above about 13%, no sharp cut-off; inactive means mostly below about 14%; further: read at 38.3 µM for the half of the compounds with a filed dose; 0% is about no effect
SARS PLP yeast: inhibitors of SARS-CoV papain-like protease in yeast | S. cerevisiae expressing SARS-CoV PLpro, growth rescue | 330,000 tested, 0.19% active | AID 485353 | Potency, µM (top dose mostly 32.9 µM), without a hit: at the top dose activity, positive = growth rescue, hits mostly activators; calls by dose curve; further: potency means the concentration at half of the fitted maximal effect; 0% is about no effect; nearly all actives have a fitted effect of over 55% in size
NS1 inh: blocks influenza NS1 protein function. 270,000 tested, 0.4% active. Potency, µM (top dose mostly 46.1 µM), without a hit: at the top dose activity, positive = more growth. AID 2326; calls by dose curve; further: potency means the concentration at half of the fitted maximal effect; actives are rising curves; nearly all actives have a fitted effect of over 50% in size
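OD600 was taken as the measure of yeast growth restored by compound in an NS1-expressing S. cerevisiae strain. Cells had been washed out of glucose medium and diluted 1:100 into galactose -URA medium, pH 6.0.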
* = called active by the depositor; [ ] = another dose, or the depositor's remark. Unless noted, the call rests on the fitted dose curve; in most records, active means well fitted inhibition curve with a large enough effect; inconclusive means small, poorly fitted or top-dose-only effect, or another doubt; inactive means no such curve, though single readings can be large or run the other way.

Screening CC(C)(C)OC(=O)N/N=C/c1ccc(N2CCOCC2)s1 returned Pf growth 96h inconclusive, Shiga toxin inh 88.6*, Pf growth 48h 42.3%, CHX counter 55.3*, SARS PLP yeast 7.6% and NS1 inh inconclusive.
COc1ccc(OCC(=O)Nc2ccc(OC)c(S(=O)(=O)N3CCCCC3)c2)cc1 was read as Pf growth 96h 6.6%, Pf growth 48h -6.4% and SARS PLP yeast 1.1%.
`CCc1ccc(/C(C)=N/NC(=O)c2ccccn2)cc1` gave Pf growth 96h inconclusive, Shiga toxin inh 45.9, Pf growth 48h 74.6%, CHX counter 20.7* and SARS PLP yeast 3.1%.
CN(C1CCCCC1)S(=O)(=O)c1ccc(S(=O)(=O)N2CCCC2)cc1 was read as Pf growth 96h 1.65µM*, Shiga toxin inh 18.9, Pf growth 48h inconclusive, CHX counter -4.2, SARS PLP yeast -3.4% and NS1 inh -27.8%.
Screening COc1ccc(NC(=O)c2ccc(C)o2)c([N+](=O)[O-])c1 returned Pf growth 96h 29.6%, Shiga toxin inh 39.5, Pf growth 48h 128.6%, CHX counter 22.3*, SARS PLP yeast 13.0% and NS1 inh 2.6%.
Fc1ccc(N/N=C(/c2ccccc2)c2ccccn2)cc1 was read as Pf growth 96h 5.22µM*, Shiga toxin inh 13.0, Pf growth 48h inconclusive, CHX counter 30.4*, SARS PLP yeast inconclusive and NS1 inh 2.2%.
Screening N#Cc1ccc(C(=O)NC2=NCCS2)cc1 returned Pf growth 96h 143.6%, Shiga toxin inh 103.5*, Pf growth 48h 134.1%, CHX counter 34.5*, SARS PLP yeast -1.9% and NS1 inh 0.1%.
CC1CCC(NCCNC(=O)c2ccco2)CC1 (configuration not stated) was read as Pf growth 96h inconclusive, Shiga toxin inh -5.3, Pf growth 48h 17.7%, CHX counter -3.6, SARS PLP yeast 0.3% and NS1 inh -4.4%.
Cc1ccc(-c2ccc(/C=N\NC(=O)c3cc4c(ccc5ccccc54)o3)o2)cc1[N+](=O)[O-] was read as Pf growth 96h 2.94µM*, Shiga toxin inh 10.4, Pf growth 48h inconclusive, CHX counter -2.0, SARS PLP yeast -3.0% and NS1 inh 15.3%.
For Cc1ccc2c(c1)C1CN(C)CCC1N2Sc1ccccc1[N+](=O)[O-] (configuration not stated) the results were Pf growth 96h 10.4µM*, Shiga toxin inh -9.0, Pf growth 48h inconclusive, CHX counter -7.4, SARS PLP yeast -1.5% and NS1 inh 10.8%.
For CC(=O)c1cccc(S(=O)(=O)NCC(c2ccco2)N2CCCCC2)c1 (configuration not stated) the results were Pf growth 96h 3.3%, Shiga toxin inh -12.5, Pf growth 48h 2.0%, CHX counter 1.0, SARS PLP yeast -2.9% and NS1 inh 1.9%.
For COc1cc(NS(=O)(=O)c2ccc(NS(=O)(=O)c3ccc(NC(C)=O)cc3)cc2)nc(OC)n1 the results were Pf growth 96h 29.1%, Shiga toxin inh -6.3, Pf growth 48h 21.3%, CHX counter -8.8, SARS PLP yeast 10.3% and NS1 inh 2.1%.
CCc1ccccc1N(CC(=O)N1CCc2ccccc2C1)S(C)(=O)=O was read as Pf growth 96h inconclusive, Shiga toxin inh -3.8, Pf growth 48h -5.2%, CHX counter -1.2, SARS PLP yeast -0.6% and NS1 inh -4.1%.
Screening CCCn1nc(NS(=O)(=O)c2cccc3nonc23)c2cc3ccccc3nc21 returned Pf growth 96h 19.6%, Shiga toxin inh -3.4, Pf growth 48h 12.1%, CHX counter -2.0, SARS PLP yeast -9.1% and NS1 inh 0.0%.
`CC1Cc2ccccc2N1S(=O)(=O)c1cccc(C(=O)N2CCN(c3ncccn3)CC2)c1` (configuration not stated) gave Pf growth 96h inconclusive, Shiga toxin inh -22.1, Pf growth 48h inconclusive, CHX counter -1.9 and SARS PLP yeast -0.9%.
COc1ccc(CN(C)CC2CCCN(CCc3ccc(Cl)cc3)C2)cc1OC (configuration not stated) was read as Pf growth 96h -10.1%, Shiga toxin inh -19.2, Pf growth 48h inconclusive, CHX counter -2.5, SARS PLP yeast -1.3% and NS1 inh -14.1%.
Screening Cc1ccc(NC(=S)N2CCN(c3ccccn3)CC2)cc1C returned Pf growth 96h -22.4%, Shiga toxin inh 12.0, Pf growth 48h -3.7%, CHX counter 2.2, SARS PLP yeast 9.6% and NS1 inh -7.1%.
`CN(Cc1nc(C(c2ccccc2)c2ccccc2)no1)CC1COCCO1` (configuration not stated) gave Pf growth 96h inconclusive, Shiga toxin inh 46.6, Pf growth 48h 30.3%, CHX counter 14.5*, SARS PLP yeast 0.0% and NS1 inh 2.4%.
`CCc1ccc(NC(=O)NCc2cccnc2)cc1` gave Pf growth 96h inconclusive, Shiga toxin inh 10.3, Pf growth 48h 63.6%, CHX counter 26.6*, SARS PLP yeast -3.3% and NS1 inh 3.5%.
CCCCc1ccc(CC(=O)O)cc1 was read as Pf growth 96h 17.0%, Shiga toxin inh -7.3, Pf growth 48h 23.4%, CHX counter -2.3, SARS PLP yeast -1.3% and NS1 inh -166.2%.
For CSC(=[SH+])N=N/C(=C1/C=CC=CN1)c1ccccn1.[Cu][Br] the results were NS1 inh 21.0%.
For Cn1cccc1-c1cc(C(=O)N/N=C/c2ccc(F)cc2)[nH]n1 the results were Pf growth 96h -13.4%, Shiga toxin inh 15.0, Pf growth 48h 3.2%, CHX counter 11.5, SARS PLP yeast -1.4% and NS1 inh 16.2%.
`CCOC(=O)NC(=O)c1cn(CCNCCO)c(=O)[nH]c1=O` gave Pf growth 96h inconclusive, Shiga toxin inh -7.8, Pf growth 48h 3.1%, CHX counter -6.5 and SARS PLP yeast 0.1%.
`O=C(CCCCCNC(=O)N1CCn2c1nc1ccccc12)N[C@@H](Cc1ccccc1)C(=O)O` gave Pf growth 96h inconclusive, Shiga toxin inh 19.9, Pf growth 48h 16.5%, CHX counter -0.7, SARS PLP yeast -1.7% and NS1 inh 4.9%.
Screening CCN1CCCc2cc(CN(CCN3CCOCC3)C(=S)Nc3ccc(OC)c(OC)c3)ccc21 returned Pf growth 96h inconclusive, Shiga toxin inh -18.8, Pf growth 48h 4.9%, CHX counter -2.5 and SARS PLP yeast -1.1%.
CCn1c(=N)n(CC(=O)c2cccc([N+](=O)[O-])c2)c2ccccc21 was read as Pf growth 96h -0.8%, Shiga toxin inh 80.8*, Pf growth 48h 68.2%, CHX counter 37.5*, SARS PLP yeast -2.1% and NS1 inh 8.9%.
`O=C(/C=C/c1ccc(S(=O)(=O)N2CCOCC2)cc1)NC(=S)Nc1ccc(Cl)cc1Cl` gave Pf growth 96h -28.2%, Shiga toxin inh -14.0, Pf growth 48h inconclusive, CHX counter -2.3, SARS PLP yeast 0.4% and NS1 inh 6.6%.
Cc1c(C(=O)O)cccc1-n1c(C)cc(/C=N/Nc2ccc([N+](=O)[O-])cn2)c1C was read as Pf growth 96h inconclusive, Shiga toxin inh 71.5*, Pf growth 48h inconclusive, CHX counter 31.7*, SARS PLP yeast -0.3% and NS1 inh 8.3%.
CCOC(=O)c1sc(=S)n(-c2cc(OC)ccc2OC)c1N was read as Pf growth 96h 9.28µM*, Shiga toxin inh -2.8, Pf growth 48h -7.6%, CHX counter 12.7, SARS PLP yeast -30.9% and NS1 inh -85.3%.
